Only some compounds are listed: those with a hit (about 3.2% of all), similar ones and a draw of the others.
CRFBP-R2 agonist = CRF-BP/CRF-R2 complex agonism. HEK293 CRF-R2/CRF-BP, calcium dye fluorescence (FLIPR); percent of saturating CRF peptide response. activation, % at 13.2 µM. 350,000 compounds, 0.46% hits;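 active = activation of at least 50%, plus an integration ratio under a set limit after plate pattern correction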;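 note: plate controls were neutral control wells without compound for no effect and CRF at EC100 for full effect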
aDG glyco up = alpha-DG glycosylation activation; Pro5-aDG cells, alpha-DG glycosylation AlphaScreen (IIH6); 0% Pro5, 100% B10-LARGE cell signal; activation, % at 10 µM; 360,000 compounds, 0.22% hits; AID 624168;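 active = activation of at least 8% versus controls, or a plate z-score of at least 8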;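 note: Pro5 are CHO cells carrying HIG-tagged alpha-DG that lacks glycosylation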
Cardio protect = myocardial damage modulation in H9c2 cells; 360,000 compounds, 0.63% hits; H9c2 cardiomyocytes, H2O2 injury protection, ATPLite, 2 h; protection from H2O2 cell death, % at 20 µM; AID 588492;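 active = compounds giving at least 50% protection of heart cells from peroxide-induced death in the single-dose screen, raw or plate-pattern-corrected value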;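 note: 0% = DMSO wells with peroxide and 100% = DMSO wells without peroxide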
FAS-TE inh = inhibitors of human fatty acid synthase thioesterase domain; P49327; recombinant FAS-TE, OMFH fluorogenic substrate, fluorescence endpoint; inhibition, % at 15 µM; 360,000 compounds, 0.67% hits;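 active = compounds whose normalised, plate-corrected inhibition of enzyme fluorescence in the single-dose primary screen is 50% or more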;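 note: 0% = DMSO with enzyme and 100% = substrate without enzyme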
PfG6PD inh = PfG6PD (Plasmodium falciparum) enzyme inhibition; PfGluPho enzyme, NADPH resazurin-diaphorase fluorescence; inhibition, % at 20 µM; 350,000 compounds, 0.78% hits; AID 504690;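 active = inhibition reaching at least a set limit at 20 µM in the primary screen, cut at about 59% in these data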;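 note: 0% = DMSO wells with substrate and 100% = DMSO wells lacking glucose-6-phosphate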
CRFR2-BP antag = blocks CRF-induced signaling of the CRF-BP/CRF-R2 complex; HEK293 CRF-R2/CRF-BP, CRF-induced calcium fluorescence; inhibition, % at 11.8 µM; 350,000 compounds, 0.59% hits; AID 588475;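 active = inhibition of the ligand-induced calcium signal above about 50% at the single tested concentration, limit read from the data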
PfGluPho conf = confirmation of Plasmodium falciparum G6PD inhibitors. shares compounds with PfG6PD inh. recombinant PfGluPho, NADPH-diaphorase-resazurin fluorescence. inhibition, % at 20 µM. 2,400 compounds, 34% hits;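 active = inhibition of at least 50% at 20 µM in any single replicate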;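 note: 0% = DMSO with substrate and 100% = DMSO lacking glucose-6-phosphate substrate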
Diaph ctr 10uM = inhibits diaphorase or oxidizes, flagging false PfG6PD hits; shares compounds with PfG6PD inh; diaphorase-coupled resazurin reduction, fluorescence, NADPH 10 uM; inhibition, % at 20 µM; 820 compounds, 39% hits; AID 504862;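 active = average inhibition reaching 50% or more with the compound at 20 µM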;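 note: resorufin red fluorescence formed as diaphorase reduces resazurin using NADPH; 0% = DMSO with enzyme and 100% = DMSO without enzyme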
Diaphorase 30uM = counter-screen for P. falciparum G6PD inhibitors: diaphorase inhibitors, oxidizers. shares compounds with PfG6PD inh. inhibition, % at 20 µM. 820 compounds, 29% hits. AID 504863. Diaphorase/resazurin coupled assay, resorufin fluorescence, 30 uM NADPH;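 active = inhibition averaging 50% or more, tested at 20 µM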;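 note: 0% = DMSO with enzyme and 100% = DMSO wells lacking diaphorase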
Starred values were filed as active, the others as inactive; · = no result shown.

SMILES	CRFBP-R2 agonist	aDG glyco up	Cardio protect	FAS-TE inh	PfG6PD inh	CRFR2-BP antag	PfGluPho conf	others
COc1ccc(C2C(Oc3ccccc3C)C(=O)N2Cc2ccc(F)cc2)cc1OC (stereo unspecified)	-2	0	2	14	1	15	·
COc1ccc(COc2cc(-c3cccc(OC)c3)nc3ccc(NC(=O)c4ccccc4)cc23)cc1	1	-1	47	36	2	7	·
Cc1c(NC(=O)c2cc(-n3cnnc3)ccc2Cl)cccc1-c1nc2ccccc2s1	-1	0	-14	7	-8	4	·
CCc1ccc(C(=O)C(C)OC(=O)c2nc3nc(C)cc(C)n3n2)cc1 (stereo unspecified)	-2	0	7	3	-5	-4	·
COC(=O)[C@@]12C[C@@H](CC(=O)NCc3cccc(C(F)(F)F)c3)C(=O)N(CCc3ccc(OC)c(OC)c3)C1=CCC(C)(C)C2	·	0	·	·	·	·	·
Cc1ccc(-c2nn(-c3ccccc3)cc2/C=N/NC(=O)c2ccncc2)o1	-1	1	44	2	60*	6	-27
Cc1ccc(N(C)C(=O)CCS(=O)(=O)c2ccc3c(c2)oc(=O)n3C)cc1	-1	0	1	3	6	15	·
Cc1ccc(-n2nc(C(=O)N3CCOCC3)cc2-c2ccc(Cl)cc2)cc1	0	0	-1	14	60*	3	35
C=CCn1c2ccccc2c(=O)c2cc(C#Cc3ccccn3)ccc21	2	1	16	21	80*	-5	36
O=[N+]([O-])c1ccc(COc2ccc(Br)cc2CN2CCOCC2)cc1	1	0	9	16	65*	-18	24
Cc1cc(OCc2nnc(SCC(=O)O)n2-c2ccccc2)ccc1Cl	0	0	2	-2	-13	2	·
Cc1ccc(S(=O)(=O)Nc2ccc(Br)cc2C(NCC(=O)O)c2ccccc2)cc1 (stereo unspecified)	-2	0	5	-6	-32	14	·
O=C1C2C3C=CC(C3)C2C(=O)N1Nc1c(Cl)cc(Cl)cc1Cl (stereo unspecified)	-1	1	-4	-6	11	2	·
COc1ccc(NC(=O)Nc2cccc3c2O[C@H](CN(C)S(=O)(=O)c2ccc(F)cc2)[C@@H](C)CN([C@H](C)CO)C3=O)cc1	-2	0	6	2	3	1	·
N#Cc1ccc(N=c2ssnc2Cl)cc1	8	0	-4	-10	93*	2	56*	Diaph ctr 10uM=-32;Diaphorase 30uM=-24
Cc1cccc(NC(=O)Nc2ccccc2[N+](=O)[O-])n1	2	0	-4	-2	-8	-36	·
COc1ccc(NC(=O)c2ccc(NC(=O)CN3CCN(c4ccc(O)cc4)CC3)cc2)cc1	0	0	0	0	75*	-3	36
CCn1c(=O)n(CC)c2cc(S(=O)(=O)N3CCc4ccccc43)ccc21	12	3	-14	-1	78*	-53	44
Cn1cc(S(=O)(=O)CC(=O)N2CCc3ccccc32)c2ccccc21	-3	0	18	-5	74*	-8	53*	Diaph ctr 10uM=49;Diaphorase 30uM=46
Cc1c(C(=O)Nc2cccc([N+](=O)[O-])c2)cnn1-c1ccccc1	-3	0	-3	18	74*	-11	27
Cc1ccc(N(C(=O)CNC(=O)c2ccco2)C(C(=O)NC2CCCCC2)c2ccncc2)c(C)c1 (stereo unspecified)	0	0	-3	-6	6	-2	·
Cc1ccc(-n2c3c(c(=O)[nH]c2=O)C(NS(=O)(=O)c2ccc(Cl)cc2)(C(F)(F)F)C(=O)N3)cc1 (stereo unspecified)	-1	0	0	-8	1	-6	·
CC(=O)N1CC[n+]2c(-c3ccc(Cl)cc3Cl)csc21	1	0	-2	-165	59*	-24	-9
On1onc2c3cc(-c4ccccc4)nc3ccc21	-3	0	-11	29	90*	-7	7
Oc1ccc2ccccc2c1C=NCc1ccccc1	-2	0	48	1	17	5	·
SMILES	CRFBP-R2 agonist	aDG glyco up	Cardio protect	FAS-TE inh	PfG6PD inh	CRFR2-BP antag	PfGluPho conf	others
Cc1ccc(NC2Sc3ccccc3NC2=O)cc1Cl (stereo unspecified)	2	0	-11	14	82*	-38	-6
CCC(=O)NC1=C(Cl)C(=O)C(NC(=O)CC)=C(Cl)C1=O	-2	0	-19	-1	114*	-2	114*	Diaph ctr 10uM=98*;Diaphorase 30uM=97*
O=S1(=O)CCOCCCN1Cc1ccccc1Br	-2	0	1	-8	3	5	·
CCN1/C(=C/C(=O)c2ccco2)Sc2ccccc21	-3	0	3	-6	77*	20	34
Cc1cccc(C2=NN(c3ccccc3)[C@@H](C(=O)N3CCOC3=O)[C@@H]2c2ccccc2)c1	4	0	-8	36	29	-2	·
Cc1cc(N2CCOCC2)nc2ccc(Cl)cc12	0	0	-4	4	6	-10	·
CN(C)c1nc(Cl)nc2c1nc(Cl)n2C1CCCCO1 (stereo unspecified)	-2	0	3	3	18	-3	·
O=C(CCCc1ccccc1)Nc1ccc2c(c1)OCCO2	2	0	-6	4	1	-2	·
COc1cccc(/C=N/NC(=O)c2c(-c3ccccc3)noc2C)c1O	-1	2	41	4	-24	22	·
COc1ccc(N2CSC3=C(C#N)C(c4cccc(OC)c4OC)CC(=O)N3C2)cc1 (stereo unspecified)	0	0	-6	-5	89*	36	37
O=C(Nc1sc2c(c1C(=O)O)CCCC2)c1ccc(F)cc1	-1	0	-4	-1	93*	13	73*	Diaph ctr 10uM=55*;Diaphorase 30uM=55*
COc1cccc(N=C2SC(CC(=O)Nc3ccccc3)C(=O)N2Cc2ccccn2)c1 (stereo unspecified)	-2	1	4	17	25	-13	·
COCCNC(=S)Nc1ccc(N2CCCCC2)cc1	1	0	-4	-2	64*	-9	14
COc1cccc(CNC(=S)Nc2cc(C)ccc2C)c1	0	0	-3	-2	5	3	·
O=C(N/N=C\c1ccc(-c2ccc([N+](=O)[O-])cc2)o1)c1ccc2c(c1)OCO2	4	0	8	-24	-4	-17	·
CCCCCCSc1ccc([C@H]2N[C@@](C)(C(=O)OC)[C@H]3C(=O)N(CC)C(=O)[C@@H]23)cc1	-1	1	-11	25	18	-5	·
Cc1oc(-c2nc3ccccc3n2C)cc1C(=O)c1ccccc1	-3	0	-37	12	34	-16	·
N#CC(Cc1ccccc1OC(F)F)c1nc2ccccc2[nH]1 (stereo unspecified)	-3	0	-6	-2	1	15	·

Screens as filed in PubChem BioAssay.
